Results from PubChem BioAssay AID624416 (The Scripps Research Institute Molecular Screening Center, 2012).
Among all 360,000 compounds or so, about 1,500 (0.42%) were called active. Cut-off read from the data, not from the text of the source: active = inhibition above about 8.5%; inactive = the rest. The full list was thinned out, with actives kept by preference.

tested on: HIV-1 gp120 / PG9 antibody interaction; test: small molecules engaging PG9 antibody – biochemical, TR-FRET, primary screen (AID 624416); conditions: TR-FRET gp120-PG9 antibody binding; at 6.7 µM; stronger effect = higher value

inhibition, inactive:
Cc1ccc(N)cc1CN1CCN(c2ncc(Cc3ccccc3)cn2)CC1 -3.21%
COc1ccc(C2/C(=C(/O)c3ccc4c(c3)CC(C)O4)C(=O)C(=O)N2Cc2ccncc2)cc1 (stereo unspecified) 2.5%
O=C(NCc1cccnc1)c1cccnc1Sc1ccc(Cl)cc1 0.54%
N#CC1=C(N)Oc2[nH]c(=S)[nH]c(=O)c2C12C(=O)Nc1ccccc12 (stereo unspecified) -2.89%
Nc1ncnc2c1ncn2[C@@H]1O[C@H](C(=O)N[C@@H](CCc2ccccc2)C(=O)N2CCCN(Cc3cccs3)CC2)[C@@H](O)[C@H]1O 0.34%
COCCNc1nc(Nc2ccccc2Cl)c2sc(-c3ccccc3)cc2n1 1.58%
CC(C)CNc1cccc2c1S(=O)(=O)N[C@H](CC(C)C)CO2 -0.01%
CC(C)N(c1ccccc1)c1ncnc(NCCC(=O)O)c1[N+](=O)[O-] -1.67%
C=CCn1c(SCC(=O)Nc2ccc(NC(C)=O)cc2)nc2sc(C)c(C)c2c1=O 1.19%
C[C@@H]1CN([C@H](C)CO)C(=O)CCCn2cc(nn2)CO[C@H]1CN(C)C(=O)Nc1ccc(N2CCCCC2)cc1 -2.61%
COc1ccc(Cl)cc1NC(=O)CN1CCN(C(=O)N2CCOCC2)CC1 1.73%
N#Cc1cccc(C(=O)NCC2CCN(C(=O)C(=O)c3cc4ccccc4o3)CC2)c1 -0.57%
CC(C)CCNC(=O)c1cccnc1Sc1ccccc1 -0.45%
O=C(NCc1ccccc1)[C@H]1CCCN1C(=O)[C@H]1CCCN1C(=O)N1CCOCC1 -0.88%
COc1ccccc1Cc1c(-c2ccc(F)cc2)nc2ccc(C)cn12 1.73%
COC(=O)[C@]12C[C@H](CC(=O)NCc3cccc(C(F)(F)F)c3)C(=O)N(Cc3ccc4c(c3)OCO4)C1=C[C@H](COCc1ccccc1)O[C@@H]2C -1.16%
COC(=O)[C@]12C[C@H](CC(=O)NCCC(C)C)C(=O)N(CCc3ccc(OC)c(OC)c3)C1=C[C@H](C(C)(C)C)O[C@@H]2C 0.69%
COC(=O)[C@]12C[C@H](CC(=O)NCCCCc3ccccc3)C(=O)N(Cc3ccc4c(c3)OCO4)C1=C[C@H](C(C)(C)C)O[C@@H]2C 1.2%
CCCC(=O)Nc1cc(OCC)c(NC(=O)NC2CCCCC2)cc1OCC -1.64%
C[C@H](O)[C@@H]1CN2CCc3ccc(-c4ccc5c(c4)OCO5)cc3[C@@H]2C[C@@H]1N(C)C(=O)C1CCCCC1 2.47%

inhibition, active:
CCOc1ccc(C(=O)COC(=O)c2ccc(-n3cnnn3)cc2)cc1 11.4%
Cc1cccc(Nc2nc3c(S(=O)(=O)c4ccccc4)nnn3c3ccccc23)c1C 16.5%
CCOc1cc2ccccc2cc1C(=O)Nc1ccccn1 12.2%
O=C(Nc1nnc(-c2ccccc2F)s1)c1ccccc1F 13.2%
COC(=O)c1ccc(NC(=S)Nc2cccc(C)n2)cc1 17.4%
O=C(NCCc1ccccn1)c1cc(C(=O)C2CCCCC2)c[nH]1 10.2%
